# Laboratory results reported in PubChem BioAssay AID1063 (University of Pittsburgh Molecular Library Screening Center, 2008).
# About 18,000 (9%) of roughly 200,000 compounds were called active. This is one part of a sample in which actives are shown more often than they occur. Rule as the data show it: active = inhibition above about 50%; inactive = the rest.
# Assay: antileishmanial activity against promastigotes – primary screen (AID 1063);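 also: promastigotes grown with compound for 44 hours at 28 °C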
# Details: Leishmania major promastigotes, resazurin fluorescence viability; at 10 µM; active compounds read high
row,Structure (SMILES),inhibition
1,Cc1ccc(-c2csc(NC(=O)Cn3[nH]c(=O)c4ccccc4c3=O)n2)cc1,5.27% (inactive)
2,Cc1ccc(NC(=O)c2ccccn2)cc1S(=O)(=O)N1CCOCC1,-1.09% (inactive)
3,COc1ccc(CN2CCCC(C(=O)c3ccc(Cl)cc3)C2)cc1Cn1cncn1 (centres undefined),32% (inactive)
4,COc1ccc2c(c1)CCC/C2=N\OC(=O)c1ccccc1F,-7.06% (inactive)
5,N#CC1=C(N)N(c2ccccc2)C2=C(C(=O)CCC2)C1c1ccccc1 (centres undefined),69.2% (active)
6,CCOc1ccc(NC(=S)N2CCCCCC2)cc1,3.65% (inactive)
7,Cc1cc2cc(CNC(=O)c3cccs3)ccc2[nH]1,-4.21% (inactive)
8,COc1ccccc1N1CCN(C(=O)c2cc3c(-c4ccc(Cl)cc4)nn(C)c3s2)CC1,60.4% (active)
9,Cc1ccc(CN2CCN(Cc3ccc4ncccc4c3)CC2CCO)cc1 (centres undefined),73.7% (active)
10,COc1ccc([N+](=O)[O-])cc1C1NN=C(c2cccc3ccccc23)S1 (centres undefined),-6.23% (inactive)
11,O=S(=O)(c1ccc(Br)cc1)n1ccc2ccccc21,90.7% (active)
12,CN(C)NC(=O)C(NC(=O)c1ccc(N)cc1)C12CC3CC(CC(C3)C1)C2 (centres undefined),3.34% (inactive)
13,Cc1nc(NCCN)c(C#N)c2c1COC(C)(C)C2,-6.15% (inactive)
14,CCn1c(COc2ccccc2)nnc1SCC(=O)Nc1ccc2c(c1)OCCO2,-3.59% (inactive)
15,COc1ccc(CN(C(=O)c2cccs2)c2nccs2)cc1OC,0.69% (inactive)
16,CC(C)(C)NCc1cc(Br)ccc1OC1CCCC1,15.5% (inactive)
17,CN1CCNC(=O)C1CC(=O)N1CC=C(c2ccc(F)cc2)CC1 (centres undefined),-0.97% (inactive)

row,Structure (SMILES),inhibition
1,CC(C)(C)NC(=O)Cn1cnc2cc([N+](=O)[O-])ccc2c1=O,3.94% (inactive)
2,O=C(Cc1ccccc1)NC(=S)Nc1ccc(N2CCCCC2)cc1,-9.12% (inactive)
3,COc1ccccc1N(C(=O)Cn1nnc2ccccc21)C(C(=O)NCc1ccco1)c1ccc(C)o1 (centres undefined),-2.13% (inactive)
4,C=CCOC(=O)C1=C[C@@H](c2ccccc2)C[C@@H](OCc2ccc(CO)cc2)O1,13.8% (inactive)
5,CC1(C)CC(=O)C(C2c3ccccc3S(=O)(=O)c3ccccc32)C(=O)C1,-3.12% (inactive)
6,Cn1nc(-c2ccc(N3CCOCC3)c(NC(=O)c3ccccc3)c2)c2ccccc2c1=O,77% (active)
7,CCOC(=O)C1(Cc2cccc(OC)c2)CCN(Cc2csc(C(C)=O)c2)CC1,92.9% (active)
8,Cc1nn(-c2ccccc2)c(C)c1NC(=O)COc1ccc(Cl)cc1Cl,43.4% (inactive)
9,CCOC(=O)/C(N=Nc1cc(C(=O)O)cc(C(=O)O)c1)=C(\O)CCl,50% (active)
10,Cc1cccc(NC(=S)NCCc2ccc(F)cc2)c1C,28.5% (inactive)
11,O=C(COC(=O)c1ccc(O)cc1)Nc1nccs1,3.69% (inactive)
12,Cc1noc(C)c1S(=O)(=O)N(CC(=O)Nc1ccc2c(c1)OCCO2)c1ccc(C(C)C)cc1,55.8% (active)
13,CNC(=O)c1ccsc1NC(=O)c1ccc(S(=O)(=O)N2CCOCC2)cc1,12.3% (inactive)
14,CC(C)(C)n1nnnc1C(c1ccc(F)cc1)N1CCN(Cc2ccc3c(c2)OCO3)CC1 (centres undefined),48.1% (inactive)
15,Cc1cccc(NC(=O)c2cccc(C(F)(F)F)c2)c1,13.2% (inactive)
16,CCOc1ccccc1Nc1nnc(SCC(=O)Nc2cc(C)on2)s1,4.84% (inactive)
17,CSc1ncnc2sc(C)c(C)c12,-8.93% (inactive)
